Most compounds without a hit are left out; they make up all but 1.7% or so of the library.
Mtb hypoxia inh – PubChem AID 1159583 | M. tuberculosis hypoxia-regulated fluorescent reporter, fluorescence | fluorescence inhibition, % (no concentration beside the values) | 300,000 tested, 0.1% active; in the data active = fluorescence inhibition mostly above about 23%, no sharp cut-off; inactive = mostly below about 17%
CCHF vOTU inh-1 – CCHFV vOTU protease inhibitors, primary screen, biochemical, Pep-AMC substrate, fluorescence; Crimean-Congo hemorrhagic fever virus L polyprotein viral ovarian tumor (vOTU) protease …; inhibition, % at 11.5 µM; 370,000 tested, 0.55% active; AID 651958, 2012; also: 0% = vehicle wells with enzyme and 100% = no enzyme wells
Sa ugtP lethal – growth inhibition of ugtP-null S. aureus, primary screen, RN4220 ugtP deletion, OD600; 16 h; growth inhibition, % (concentration not given with the values); 330,000 tested, 0.54% active; in the data active = growth inhibition above about 68%;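 also: plate controls were untreated wells for no effect and antibiotic for full effect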
Sa RN4220 lethal – growth inhibition of S. aureus RN4220, primary screen, OD600 | 16 h | inhibition, % (no concentration beside the values) | 330,000 tested, 0.33% active; in the data active = inhibition above about 85%;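 also: plate controls were untreated cells for no effect and reference antibiotic for full effect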
PfHsp40 yeast – rescue of yeast from PfHsp40 toxicity, primary screen, S. cerevisiae, ATP luminescence; growth rescue, % at 12.5 µM; 340,000 tested, 0.68% active; S. cerevisiae expressing PfHsp40, growth rescue; AID 504582, 2011; in the data active = growth rescue above about 28%, passing the limit was not always enough;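 also: yeast W303a lacking pdr1 and pdr3 grown in galactose medium; growth measured after three days at 30 °C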
Vc quorum ag – inducers of Vibrio cholerae quorum light production without autoinducers, primary screen, BH1578 luxS cqsA deficient, single point; activation, % at 18.7 µM; AID 588436, 2011; 350,000 tested, 0.16% active; V. cholerae BH1578 lux reporter, luminescence, 6 h; in the data active = activation mostly above about 9.7%, no sharp cut-off
CCHF vOTU inh-2 – CCHFV vOTU protease inhibitors, confirmation, biochemical, Pep-AMC substrate, fluorescence; shares compounds with CCHF vOTU inh-1; Recombinant CCHFV vOTU; inhibition, % at 11.5 µM; 1,900 tested, 17% active
Numbers without * were called inactive; i = inactive; ? = inconclusive; · = not tested or not shown. Rule as the data show it, unless noted: active = inhibition above about 30%; inactive = the rest.

SMILES	Mtb hypoxia inh	CCHF vOTU inh-1	Sa ugtP lethal	Sa RN4220 lethal	PfHsp40 yeast	Vc quorum ag	CCHF vOTU inh-2
CC(CC(=O)Nc1ccc2ccccc2c1)=NNC(=O)c1cnccn1	-12	·	-7	3	·	·	·
Nc1ccc(N2CCCCC2)c2nonc12	1	111*	10	1	2	0	34*
O=S(=O)(Nc1ccc(O)c2ccccc12)c1ccc(F)cc1	10	81*	12	5	-1	i	5
C=CCC[C@@H](Cc1ccc(F)cc1)C(=O)OC[C@@H](NC(=O)[C@@H](CC=C)CC(=O)N(CCO)Cc1ccccc1)c1ccccc1	·	34*	·	·	11	-1	4
CC1CCCC(=NNC(=S)Nc2ccccc2)C1 (stereo not given)	8	·	16	0	·	·	·
C=CC[C@@H](Cc1ccc(F)cc1)C(=O)OC[C@H]1CCCN1C(=O)[C@@H](CC=C)CC(=O)N(CCO)Cc1ccccc1	3	31*	-7	2	?	i	5
O=C(O)c1ccc(NC2=C(n3nnc4ccccc43)C(=O)c3ccccc3C2=O)cc1	·	87*	·	·	-1	i	89*
CCC(COC)Oc1cc(NCc2ccccc2)c2ncn(C(C)C)c2c1 (stereo not given)	6	70*	-8	8	0	-5	69*
O=C1c2cccc(Cl)c2C(=O)c2c1cccc2N1CCCC1	17	71*	7	2	381*	i	-14
CC(=O)OCC1=C(C(=O)O)N2C(=O)[C@@H](NC(=O)Cc3ccccc3)[C@H]2SC1	·	0	·	·	0	1	·
COc1cccc(C(c2c(C)[nH]n(-c3ccccc3)c2=O)c2c(C)[nH]n(-c3ccccc3)c2=O)c1O	17	99*	6	3	0	0	-4
Cc1cc(F)cc(-c2cc(C(=O)NCc3cccc(Cl)c3)[nH]n2)c1	·	34*	·	·	·	0	-14
O=C(O)CCn1cc(C=C2SC(=S)NC2=O)c(-c2ccccc2)n1	0	·	-6	2	·	·	·
CCCCCCCCN1C(=O)[C@@H](CC(=O)N2CCOCC2)C[C@@]2(C(=O)OC)C1=C[C@H](C(C)(C)C)O[C@@H]2C	·	31*	·	·	·	·	28
Cc1cccc(CN2C(=O)C3Cc4c([nH]c5ccccc45)C(C)(C)N3C2=O)c1 (stereo not given)	8	·	-2	-13	·	·	·
Cc1c(N=C2C=CC(=O)c3ccccc32)c(=O)n(-c2ccccc2)n1C	3	90*	10	6	1	0	-6
CCOC(=O)Cn1nc(C)n(-c2ccc(Cl)cc2)c1=O	-3	-15	-1	1	0	0	·
COc1ccc(-c2nn(-c3ccccc3)cc2C=NNc2ccccn2)cc1OC	6	·	-5	1	·	·	·
CC(=NNC(N)=O)c1ccc(-n2ccnc2)cc1	-7	·	4	3	·	·	·
COCCCOc1cc(NCc2ccccc2)c2ncn(C(C)C)c2c1	-1	7	-6	6	0	0	·
Cc1[nH]n(-c2ccc(Cl)cc2)c(=O)c1C(=O)c1ccccc1	-9	17	3	26	87*	0	·
COC(=O)c1ccc(C=NNC(=O)CC(=O)NC(C)C)cc1	8	·	11	2	·	·	·
CC(=NOCC(=O)Nc1cc(C)cc(C)c1)c1ccc2c(c1)OCCO2	12	·	16	-3	·	·	·
CCOc1ccc(CN(C)C(=O)CCNC(=O)c2ccco2)cc1	-10	5	0	0	0	0	·
Cc1ccc(-c2csc(N(CC3CCCO3)C(=O)c3ccco3)n2)cc1 (stereo not given)	6	6	18	6	1	·	·
SMILES	Mtb hypoxia inh	CCHF vOTU inh-1	Sa ugtP lethal	Sa RN4220 lethal	PfHsp40 yeast	Vc quorum ag	CCHF vOTU inh-2
COc1ccc(Cc2nnc(NN=C(C)c3ccccc3)[nH]c2=O)cc1OC	5	·	7	-4	·	·	·
CC(=O)NC(=S)NNC(=O)CCc1ccccc1	7	-6	8	8	-1	i	·
CC1(C(=O)NCc2ccc(C(F)(F)F)cc2)CCN1Cc1c(F)cccc1F (stereo not given)	·	31*	·	·	·	i	4
CCOC(=O)c1ccc(N2N=C(C)/C(=C/C=C/c3ccco3)C2=O)cc1	2	-8	-18	1	0	i	·
CCc1cc[n+](C2=C([O-])c3ccccc3C(=O)/C2=N\S(=O)(=O)c2cccs2)cc1	-4	105*	3	21	0	-2	103*
O=C1CC(NCc2ccncc2)C(=O)N1c1ccccc1 (stereo not given)	11	35*	4	4	0	i	-9
Cc1ccc(NC2=C(NCCO)C(=O)c3ccccc3C2=O)cc1	3	115*	9	15	0	0	42*
CC1Cc2nc(SCC(=O)NCc3ccco3)n(-c3ccccc3)c(=O)c2S1 (stereo not given)	14	30*	-3	-15	0	-1	0
C=CC[C@H](CC(=O)N(CCO)Cc1ccccc1)C(=O)N[C@H](COC(=O)[C@@H](CC=C)Cc1ccc(F)cc1)Cc1c[nH]c2ccccc12	·	31*	·	·	-1	0	7
Cc1c(C(=O)O)c(O)cc2c1C(=O)c1c(O)c(C3OC(CO)C(O)C(O)C3O)c(O)c(O)c1C2=O (stereo not given)	21	·	3	2	·	·	·
CCOc1cccc(CNn2cnnc2)c1OCc1ccccc1Cl	7	-6	-9	-6	-1	·	·
COc1cc(CCc2ccccc2)c(C(=O)O)c(O)c1C/C=C(/C)CCC=C(C)C	-3	36*	100*	88*	3	0	47*
COC(=O)C1=C(c2ccc(OCc3ccccc3)cc2)CC2CCC1N2C(=O)NCc1ccc(OC)c(OC)c1 (stereo not given)	0	·	-16	-9	·	·	·
Cc1ccc2cc(C(c3nnnn3CC3CCCO3)N3CCc4ccccc4C3)c(=O)[nH]c2c1 (stereo not given)	12	84*	-5	5	-1	2	0
CC1(C)CC(C(CCN(Cc2ccccc2)C(=O)c2ccco2)c2ccc(F)cc2)CCO1 (stereo not given)	-2	33*	6	2	4	1	-2
CCCCn1c(N)c(N(CC(C)C)C(=O)CSCC(=O)Nc2cccc(C)c2)c(=O)[nH]c1=O	12	34*	2	2	1	-1	-21
CCOc1cc(/C=C2\C(=O)N(CCC#N)N=C2C)ccc1OCC(N)=O	-5	44*	-2	-3	-1	0	-24
COc1ccccc1CNC(=O)Nc1cccs1	4	-5	26	53	0	i	·
CC(N)=Nc1ccc([N+](=O)[O-])cc1	-15	4	2	1	-1	i	·

High-throughput results from PubChem BioAssay.
